Source: PubChem BioAssay (EPA / NIEHS)
Results filed as inconclusive are left out. Active and inactive are the calls of the source. The calls were made as follows, unless noted: active = hit-call score of the fitted dose curve at least 0.9, where 1 is the maximum; inactive = score below 0.9.

Key:
[1] = target: Nucleoli Translocation, AR (gene 367) (UniProt P10275); assay: UPITT_HCI_U2OS_AR_TIF2_Nucleoli_Antagonist: University of Pittsburgh U2OS Androgen Receptor-Transcriptional Intermediary Factor 2 (AR-TIF2) Antagonism High Content Imaging Assay for Nucleoli Translocation (AID 2283997; active = hit-call score of the fitted dose curve at least 0.9, where 1 is the maximum)
Method in brief: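 An antagonist-mode imaging screen: engineered U2OS (AR-RFP, TIF2-GFP) exposed to 20 uM compound, 0.2% DMSO. Activity reflects nucleolar red fluorescence change relative to DHT baseline.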

[2] = target: Nucleoli Translocation, AR (gene 367) (UniProt P10275); assay: UPITT_HCI_U2OS_AR_TIF2_Nucleoli_Agonist: University of Pittsburgh U2OS Androgen Receptor-Transcriptional Intermediary Factor 2 (AR-TIF2) Agonism High Content Imaging Assay for Nucleoli Translocation (AID 2283998; active = hit-call score of the fitted dose curve at least 0.9, where 1 is the maximum)
Method in brief: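 U2OS cells expressing RFP-tagged human AR and GFP-tagged TIF2; red fluorescence in nucleoli quantified by high-content imaging. Primary screen at 20 uM final (0.2% DMSO); concentration-response 0.195–50 uM (0.5% DMSO), fitted upward versus DMSO.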

[3] = target: Ratio of Nucleoli Translocation and Cytoplasm, AR (gene 367) (UniProt P10275); assay: UPITT_HCI_U2OS_AR_TIF2_Nucleoli_Cytoplasm_Ratio_Antagonist: University of Pittsburgh U2OS Androgen Receptor-Transcriptional Intermediary Factor 2 (AR-TIF2) Antagonism High Content Imaging Assay for Ratio of Nucleoli Translocation and Cytoplasm (AID 2283999; active = hit-call score of the fitted dose curve at least 0.9, where 1 is the maximum;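 also: antagonists lower the DHT-driven ratio of nucleolar to cytoplasmic red signal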)
Method in brief: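 This antagonist-mode endpoint tracks AR-RFP localisation, the nucleolus-to-cytoplasm intensity ratio, in TIF2-GFP-coexpressing U2OS cells. DMSO stays at or below 0.5%; testing spans 20 uM single-dose and 0.195–50 uM series, with DHT setting the activity baseline.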

[4] = target: Ratio of Nucleoli Translocation and Cytoplasm, AR (gene 367) (UniProt P10275); assay: UPITT_HCI_U2OS_AR_TIF2_Nucleoli_Cytoplasm_Ratio_Agonist: University of Pittsburgh U2OS Androgen Receptor-Transcriptional Intermediary Factor 2 (AR-TIF2) Agonism High Content Imaging Assay for Ratio of Nucleoli Translocation and Cytoplasm (AID 2284000; active = hit-call score of the fitted dose curve at least 0.9, where 1 is the maximum;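 also: hits raise the red nucleolar to cytoplasm ratio above vehicle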)
Method in brief: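 Primary screen at 20 uM final (0.2% DMSO), then triplicate confirmation and dose-response from 0.195 to 50 uM final (0.5% DMSO). Cells: U2OS with AR-RFP and TIF2-GFP. Endpoint is the nucleoli/cytoplasm red-fluorescence ratio, gain-of-signal vs DMSO.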

[5] = CCTE_Shafer_MEA_dev_firing_rate_mean: CCTE's Neural Network Formation Assay for Mean Firing Rate, Shafer Lab (AID 2284031);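 also: curve fitted for loss of firing so AC50 reflects decreased mean firing rate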
Method in brief: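 Extracellular spike frequency, AUC over DIV 5–12 recordings, in rat cortical neuron MEA cultures dosed from plating; loss direction vs DMSO.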

[6] = CCTE_Shafer_MEA_dev_per_burst_spike_percent: CCTE's Neural Network Formation Assay for Percent of Spikes in a Burst, Shafer Lab (AID 2284032);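 also: fitted as a decrease in burst spike percentage below DMSO baseline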
Method in brief: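 Value is trapezoidal AUC over recordings on days 5, 7, 9 and 12 of the well-mean fraction of spikes falling in single-electrode bursts; rat cortical cultures exposed continuously from plating, treatment renewed DIV 5 and 9, fitted downward against DMSO.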

[7] = CCTE_Shafer_MEA_dev_active_electrodes_number: CCTE's Neural Network Formation Assay for Number of Active Electrodes, Shafer Lab (AID 2284040; active = hit-call score of the fitted dose curve at least 0.9, where 1 is the maximum;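 also: potency for loss of active electrodes versus DMSO so lower counts are hits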)
Method in brief: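 Developing rat cortical networks on MEAs, exposed DIV 0–12. Value is the AUC of active-electrode counts (≥5 spikes/min) from days 5, 7, 9, 12, relative to DMSO.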

[8] = CCTE_Shafer_MEA_dev_burst_rate: CCTE's Neural Network Formation Assay for Burst Rate, Shafer Lab (AID 2284042);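 also: potency for loss of burst rate below DMSO control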
Method in brief: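 Exposure ran continuously over 12 days of network development in rat cortical cultures, with compound refreshed during full media changes on DIV 5 and 9. Single-electrode bursts per recording time, well-mean over active electrodes, trapezoidal AUC across days 5–12, fitted downward relative to DMSO.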

[9] = CCTE_Shafer_MEA_dev_per_burst_interspike_interval: CCTE's Neural Network Formation Assay for Burst Interspike Interval, Shafer Lab (AID 2284044);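 also: potency for a decrease of within-burst interspike interval below DMSO level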
Method in brief: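 Primary rat cortical neurons on 48-well MEA plates, exposed from day 0 through day 12, treatment renewed at DIV 5 and 9. Within-burst interspike interval recorded days 5, 7, 9, 12, well-averaged, summarised as AUC; negative fit versus DMSO.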

[10] = CCTE_Shafer_MEA_dev_burst_duration_mean: CCTE's Neural Network Formation Assay for Mean Burst Duration, Shafer Lab (AID 2284045);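 also: curve fitted for loss meaning shorter burst duration than DMSO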
Method in brief: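 Network-formation assay in primary rat cortical neurons; treatment spans twelve days of development. Mean burst duration per well is integrated by trapezoidal AUC and fitted in the loss-of-signal direction against DMSO baseline.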

[11] = CCTE_Shafer_MEA_dev_interburst_interval_mean: CCTE's Neural Network Formation Assay for Mean Interburst Interval, Shafer Lab (AID 2284046);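 also: well-mean interburst interval of bursting electrodes as AUC over four recording days; curve fitted for decrease in interburst interval relative to DMSO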
Method in brief: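 Primary rat cortical neurons on PEI-coated 48-well MEA plates (laminin added with cells at plating) (16 electrodes/well), exposed from plating day 0 with renewal at DIV 5 and 9. Mean inter-burst interval averaged over bursting electrodes, AUC across days 5, 7, 9, 12; DMSO baseline.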

[12] = CCTE_Shafer_MEA_dev_inter_network_spike_interval_mean: CCTE's Neural Network Formation Assay for Mean Inter-network Spike Interval, Shafer Lab (AID 2284047);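 also: potency for a decrease in mean inter-network spike interval below DMSO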
Method in brief: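 Mean time between consecutive network-spike peaks, recorded extracellularly (adaptive spike detection) on DIV 5, 7, 9 and 12, summarized as trapezoidal AUC. Rat cortical cultures on MEAs dosed continuously days 0–12, re-dosed at feeds; loss-of-signal fit relative to DMSO.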

[13] = CCTE_Shafer_MEA_dev_network_spike_number: CCTE's Neural Network Formation Assay for Number of Network Spikes, Shafer Lab (AID 2284048);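 also: synchronized bursts across electrodes counted on days 5 7 9 12 and integrated as AUC; fit as a loss of signal meaning fewer network spikes than DMSO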
Method in brief: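 Extracellular recordings from 16-electrode wells track network formation in rat cortical cultures under continuous treatment from plating. The endpoint is network spike number, expressed as AUC across DIV 5–12 relative to DMSO vehicle.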

[14] = CCTE_Shafer_MEA_dev_network_spike_peak: CCTE's Neural Network Formation Assay for Mean Number of Electrodes in Network Spike, Shafer Lab (AID 2284049);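 also: fitted for loss of signal meaning fewer electrodes in network spikes than DMSO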
Method in brief: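 Continuous 12-day exposure of rat cortical cultures, starting at plating, on MEA plates. Endpoint: electrodes participating in network-spike peaks, AUC across DIV 5–12, DMSO as negative control.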

[15] = CCTE_Shafer_MEA_dev_spike_duration_mean: CCTE's Neural Network Formation Assay for Mean Spike Duration, Shafer Lab (AID 2284051);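 also: mean network spike duration pooled as area under curve over DIV 5 to 12 recordings; potency for a decrease in mean network spike duration versus DMSO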
Method in brief: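 Spontaneous activity was recorded on days 5, 7, 9 and 12 from rat cortical cultures grown on microelectrode arrays and dosed continuously from day 0, with media and compound renewed after the DIV 5 and 9 recordings. Network-spike duration was collapsed by area under the curve.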

[16] = CCTE_Shafer_MEA_dev_network_spike_duration_std: CCTE's Neural Network Formation Assay for Standard Deviation of Network Spike Duration, Shafer Lab (AID 2284052);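 also: hits are decreases in network spike duration SD versus DMSO vehicle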
Method in brief: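 Network spike duration variability was collapsed across recordings on days 5, 7, 9 and 12 by trapezoidal area-under-curve and fitted downward against DMSO. Cultures were rat cortical neurons on PEI-coated MEA plates, dosed continuously from plating, refed with compound DIV 5/9.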

[17] = CCTE_Shafer_MEA_dev_per_network_spike_spike_number_mean: CCTE's Neural Network Formation Assay for Mean Number of Spikes in a Network Spike, Shafer Lab (AID 2284053)
Method in brief: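 Mean spike count within each network spike, taken in a 0.05 s window at its peak, was recorded on days 5, 7, 9 and 12 and integrated as trapezoidal area under the curve. Rat cortical cultures on MEA plates received continuous compound from day 0, refreshed at medium changes on DIV 5 and 9.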

[18] = CCTE_Shafer_MEA_dev_per_network_spike_spike_percent: CCTE's Neural Network Formation Assay for Percent of Spikes in a Network Spike, Shafer Lab (AID 2284054)
Method in brief: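 Developing networks of rat cortical neurons are dosed at day 0 and recorded extracellularly four times up to day 12. The endpoint is the area under the curve of percent spikes in network spikes, fitted in the negative direction relative to DMSO.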

[19] = CCTE_Shafer_MEA_dev_LDH: CCTE's Lactate Dehydrogenase Assay for Cytotoxicity in the Neural Network Formation Assay, Shafer Lab (AID 2284068; active = hit-call score of the fitted dose curve at least 0.9, where 1 is the maximum;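 also: exposure for twelve days from plating with re-dosing on DIV 5 and 9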)
Method in brief: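 Primary rat cortical neurons were cultured on PEI-coated MEA plates and exposed from plating through day 12, with compound renewed at medium changes on DIV 5 and 9. LDH activity was read spectrophotometrically; loss of signal versus DMSO indicates reduced viability.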

[20] = UKN5_HCS_SBAD2_neurite_outgrowth: University of Konstanz (UKN) Leist Lab Neurite Outgrowth Assay in human iPSC-derived immature Dorsal Root Ganglia Neurons (UKN5) (AID 2284070); settings: actives raise or lower the signal
Method in brief: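 Neurite outgrowth is quantified as calcein-AM-labelled neurite area in human iPSC-derived peripheral neurons treated for 24 h, starting 1 h after plating in medium with CHIR99021 (1.5 uM), SU5402 (5 uM) and DAPT (5 uM).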

[21] = CCTE_Shafer_MEA_dev_AB: CCTE's Alamar Blue Assay for Cytotoxicity in the Neural Network Formation Assay, Shafer Lab (AID 2284083; active = hit-call score of the fitted dose curve at least 0.9, where 1 is the maximum;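 also: resazurin reduction fluorescence as viability of cultured neurons; twelve days of exposure from plating with re-dosing on DIV 5 and 9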)
Method in brief: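 Resazurin fluorescence, relative to DMSO, gauges viability after twelve days of exposure that began at plating of rat cortical neurons (1.5 x 10^5 cells/well, 48-well MEA); treatment renewed with full medium exchange on DIV 5 and 9.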

[22] = CCTE_Shafer_MEA_dev_mutual_information_norm: CCTE's Neural Network Formation Assay for Mutual Information Normalization, Shafer Lab (AID 2284091);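 also: mutual information between electrodes summarised as area under curve across four recording days; potency is for a decrease in mutual information relative to DMSO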
Method in brief: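 Exposure of primary rat cortical neurons began at plating and ran to DIV 12, with full media and treatment renewal after DIV 5 and 9 recordings. Mutual information AUC (DIV 5–12) was analysed for loss versus DMSO.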

[23] = CCTE_Shafer_MEA_dev_correlation_coefficient_mean: CCTE's Neural Network Formation Assay for Mean Correlation Coefficient, Shafer Lab (AID 2284093);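 also: well mean pairwise spike train correlation integrated as AUC over recording days 5 to 12; potency fitted for loss of correlation relative to DMSO vehicle wells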
Method in brief: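 Primary rat cortical neurons on PEI-coated 48-well MEA plates (16 electrodes/well) were exposed from plating day 0 through DIV12, with compound renewed at DIV5 and 9. Pairwise spike correlations were averaged per well; trapezoidal AUC across DIV5, 7, 9, 12.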

[24] = UKN2_HCS_IMR90_neural_migration: University of Konstanz (UKN) Leist Lab Neural Crest Cell Migration Assay in human induced IMR90 Pluripotent Stem Cells (UKN2) (AID 2284204); settings: actives raise or lower the signal
Method in brief: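 Using a 96-well stopper format with PLO/laminin/fibronectin coating, neural crest cells from iPSC migrate in cytokine-supplemented N2-S medium; after 24 h, chemicals are applied for a further 24 h, then cells are imaged after dye staining.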

[25] = IUF_NPC1b_proliferation_BrdU_72hr: Leibniz Research Institute for Environmental Medicine (IUF) 72-hour Neural Progenitor Cell Bromodeoxyuridine (BrdU) Proliferation Assay (NPC1b) (AID 2284207)
Method in brief: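 Neural progenitor spheres of human fetal origin are treated for three days; BrdU added for the last 16 h is quantified by luminescence ELISA, with DMSO as baseline and EGF/FGF omission as positive control.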

[26] = IUF_NPC1a_proliferation_area_72hr: Leibniz Research Institute for Environmental Medicine (IUF) 72-hour Neural Progenitor Cell Proliferation Area Assay (NPC1a) (AID 2284208)
Method in brief: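 Single 0.25–0.35 mm human fetal neural progenitor spheres in proliferation medium with EGF and FGF, exposed 72 h from plating without renewal at 37C, pH 7.2-7.6. Sphere area growth measured by automated phase-contrast imaging, relative to DMSO.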

Chain of Ratio of Nucleoli Translocation and Cytoplasm, AR (gene 367) (P10275 whole entry, looked up): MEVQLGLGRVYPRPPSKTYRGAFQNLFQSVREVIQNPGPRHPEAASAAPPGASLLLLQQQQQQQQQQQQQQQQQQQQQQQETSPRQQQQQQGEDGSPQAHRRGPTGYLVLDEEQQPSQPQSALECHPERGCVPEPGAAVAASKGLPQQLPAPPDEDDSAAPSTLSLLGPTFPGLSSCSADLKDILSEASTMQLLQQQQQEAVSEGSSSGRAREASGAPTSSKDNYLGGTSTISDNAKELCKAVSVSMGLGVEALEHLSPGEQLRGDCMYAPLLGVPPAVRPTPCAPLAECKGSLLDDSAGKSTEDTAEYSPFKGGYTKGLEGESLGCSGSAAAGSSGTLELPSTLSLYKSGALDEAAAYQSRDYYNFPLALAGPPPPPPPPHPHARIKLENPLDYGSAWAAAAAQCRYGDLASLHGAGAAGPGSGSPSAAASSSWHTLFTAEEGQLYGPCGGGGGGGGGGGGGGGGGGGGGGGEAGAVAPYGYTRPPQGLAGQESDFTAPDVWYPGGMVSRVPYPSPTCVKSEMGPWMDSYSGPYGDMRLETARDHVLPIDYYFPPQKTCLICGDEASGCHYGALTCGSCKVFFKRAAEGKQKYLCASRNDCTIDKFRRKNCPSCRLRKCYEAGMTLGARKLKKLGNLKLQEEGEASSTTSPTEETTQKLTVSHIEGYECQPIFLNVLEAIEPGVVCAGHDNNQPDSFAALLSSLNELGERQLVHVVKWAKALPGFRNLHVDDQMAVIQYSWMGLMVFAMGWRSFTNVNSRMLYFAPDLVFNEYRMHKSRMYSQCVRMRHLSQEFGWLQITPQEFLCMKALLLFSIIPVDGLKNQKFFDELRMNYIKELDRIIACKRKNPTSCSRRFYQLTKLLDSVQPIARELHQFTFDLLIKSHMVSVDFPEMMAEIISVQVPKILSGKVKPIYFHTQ
Chain of Nucleoli Translocation, AR (gene 367) (P10275 whole entry, looked up): as above

Compound: C[n+]1ccc(-c2cc[n+](C)cc2)cc1
- outcome [1]: inactive
- outcome [2]: inactive
- outcome [3]: inactive
- outcome [4]: inactive
- AC50 [5]: 2290 nM (active)
- AC50 [6]: 1710 nM (active)
- AC50 [7]: 1250 nM (active)
- AC50 [8]: 2290 nM (active)
- AC50 [9]: 2330 nM (active)
- AC50 [10]: 2290 nM (active)
- AC50 [11]: 1160 nM (active)
- AC50 [12]: 760 nM (active)
- AC50 [13]: 2310 nM (active)
- AC50 [14]: 1380 nM (active)
- AC50 [15]: 1150 nM (active)
- AC50 [16]: 1420 nM (active)
- AC50 [17]: 1440 nM (active)
- AC50 [18]: 1810 nM (active)
- AC50 [19]: 1710 nM (active)
- AC50 [20]: 202000 nM (active)
- AC50 [21]: 2340 nM (active)
- AC50 [22]: 2290 nM (active)
- AC50 [23]: 1630 nM (active)
- outcome [24]: inactive
- outcome [25]: inactive
- outcome [26]: inactive
